This passage reports growth results from PubChem BioAssay (NCI).

Molecules are shown by their SMILES. The panel holds about 83,000 compounds, 20% with a hit somewhere; the sample as a whole holds those more often.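 A percent growth of 40 corresponds to 60% growth inhibition; 0 means no net growth; -100 means all cells died. Active threshold: below 10.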 Unmarked numbers belong to inactive results. Activity calls are given as the source filed them.

The first assay has as its system SF-295 CNS. As to the kind of experiment: NCI-60 one-dose screen, 48 h (100 = growth as untreated, 0 = no growth, -100 = all killed). The conditions noted are these: 10 µM unless noted.
For the compound `NNCCc1ccc(NC(=O)CCCc2ccc(/C=C/C(=O)NO)cc2)cc1`, the growth is 77.7%.

With `COc1cc2c(cc1-c1c(C)noc1C)ncc1nc(C3CCOCC3)n([C@H](C)COC(F)F)c12`, the growth was 49.7%.

With `C=CC(=O)Nc1cccc(-c2nc(SC)nc(NCCc3ccc(OC)c(OC)c3)c2C#N)c1`, the growth was 43%.

For another assay, the system named is SF-539 CNS. Described as above. The note with it: 10 µM unless noted.
In the case of `N#CCCN=Nc1c(O)[nH]c2ccc([N+](=O)[O-])cc12`, the growth is 94.9%.

Regarding `COc1cc(-c2ccc3c(c2)NC(=O)/C3=C\c2ccc[nH]2)ccc1O`, the growth was 0.982% (active).

On to `C=C(C)[C@@H]1CC[C@]2(C(N)=O)CC[C@]3(C)[C@H](CC[C@@H]4[C@@]5(C)C/C(=C/c6ccco6)C(=O)C(C)(C)[C@@H]5CC[C@]43C)[C@@H]12`, for which the growth was 98.6%.

In the case of `O=C1Nc2c(ccc(Cl)c2Cl)/C1=C\c1cc(C(F)(F)F)cc(C(F)(F)F)c1`, the growth was -11.3% (active).

`COc1cc2c(cc1-c1c(C)noc1C)ncc1nc(C3CCOCC3)n([C@@H](C)COC(F)F)c12`: the growth was 31.8%.

For `O=C1Nc2c(ccc(Cl)c2Cl)/C1=C\c1ccc(C(F)(F)F)cc1`, the growth was 88.1%.

On to `C[n+]1ccccc1/C=C/c1ccc2cccc(O)c2n1`, for which the growth was 109%.

For `COc1ccc(/C=C/c2nc3ccccc3nc2/C=C/c2ccc(OC)cc2)cc1`, the growth was 89.8%.

Turning to `C=CC(=O)Nc1cccc(-c2nc(SC)nc(NCCN3CCOCC3)c2C#N)c1`, the growth was 93.3%.

For `COc1cc2nc(N3CCCC3)nc(NCc3ccccc3)c2cc1OC`, the growth is 52.4%.

For the compound `COc1cc(CNc2oc(-c3ccccc3)c(-c3ccccc3)c2C#N)cc(CN2CCN(C)CC2)c1O`, the growth is 71.3%.

Turning to `O=C(/C=C/c1cc(CN2CCOCC2)c(O)c2ncccc12)c1cc(CN2CCOCC2)c(O)c2ncccc12`, the growth is 15%.

As to `CSc1nc(NCCO)c(C#N)c(-c2cccc([N+](=O)[O-])c2)n1`, the growth is 96.7%.

Turning to `CCN(CC)c1ccc(-c2cc(-c3cc(OC)c(OC)c(OC)c3)nc(N3CCOCC3)c2C#N)cc1`, the growth was 35.6%.

Take `COc1ccc2[nH]cc(-c3noc(C(=O)c4cn(C)c5ccc(F)cc45)n3)c2c1`: the growth is 95.8%.

Take `CCCc1cc(=O)n2c(C(=O)Nc3cccc(C(=O)OCC)c3)c(C(=O)Nc3ccc(F)cc3)sc2n1`: the growth is 33.9% [30 µM].

Turning to `O=S(=O)(Nc1ccc(I)cc1F)c1ccc(-c2cnc(C3CC3)o2)cc1`, the growth was 44.1%.

For `COC(=O)c1cccc(NC(=O)c2ccc(-c3cccc(N)c3)o2)c1`, the growth was 92.6%.

As for `O=C(/C=C/c1ccccc1)c1ccc(O)c(CN2CCN(c3cc4c(cc3F)c(=O)c(C(=O)O)cn4C3CC3)CC2)c1`, the growth is 10.3%.

On to `Cc1[nH]c(-c2cc(N)ccc2Cl)c2c1C(=O)CCCC2`, for which the growth is 25.3%.

`Nc1nc2ncc(CCNc3ccc(C(=O)O)cc3)nc2c(=O)[nH]1`: the growth was 101%.

As for `O=C1c2cc3c(cc2-c2c1c1ccc(F)cc1c(=O)n2CCCNCCO)OCO3`, the growth was -86.4% (active).

In the case of `N#C/C(=C\c1ccc(-c2cc(C(F)(F)F)ccc2Cl)o1)c1nc(-c2ccco2)cs1`, the growth was 99.3%.

As to `O=c1cc(CSc2nnc(-c3ccc(F)cc3)o2)c2ccc3ccccc3c2o1`, the growth was 98.1%.

As to `C=C(C)[C@@H]1CC[C@]2(C(=O)OC)CC[C@]3(C)[C@H](CC[C@@H]4[C@@]5(C)C/C(=C/c6cccc(I)c6)C(=O)C(C)(C)[C@@H]5CC[C@]43C)[C@@H]12`, the growth is 91.7%.

As for `O=C1OCC2=C1C(c1ccncc1)c1cc3c(cc1N2CCO)OCO3` (stereo not given), the growth is 101%.

Consider `COC(=O)c1ccc(NC(=O)c2ccc(-c3cccc([N+](=O)[O-])c3)o2)cc1`, for which the growth was 90.5%.

`O=c1cc(/C(=C2/C=CC=N2)c2ccc[nH]2)c2cc(Cl)ccc2o1`: the growth was 16.1%.

With `COc1ccc2nc(NC(=O)CSc3nnc4n3S(=O)(=O)c3ccccc3N4c3ccccc3)sc2c1`, the growth is 94.3%.

Consider `Cc1cc(C)nc(SC2=C(Nc3ccc(C)c(Cl)c3)C(=O)N(Cc3ccccc3)C2=O)n1`, for which the growth is 85.8% [30 µM].

`CC(C)C1=C[C@@]23CC[C@@H]4[C@](C)(CCC[C@@]4(C)C(=O)N4CCCNCC4)[C@H]2C[C@@H]1[C@H]1C(=O)CCC(=O)[C@H]13`: the growth was 93.7%.

With `O=C1C=C(OCC=C(Cl)Cl)C(=O)c2ccccc21`, the growth was 93.2%.
